Experimental data reported in PubChem BioAssay (NCI).
The panel holds about 83,000 compounds, 20% with a hit somewhere; the sample as a whole holds those more often.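 Results are percent growth after 48 hours of single-concentration exposure. 100 means growth as in untreated cells, lower positive values show inhibition; negative values down to -100 show cell death.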 Values without a mark were called inactive. Active and inactive are the calls of the source.

These molecules were tested on NCI-H23 lung (assay: NCI-60 one-dose screen, 48 h (100 = growth as untreated, 0 = no growth, -100 = all killed)). Conditions: 10 µM unless noted.
Protocol: Growth inhibition of the NCI-H23 human Non-Small Cell Lung tumor cell line is measured as a screen for anti-cancer activity. Cells are grown in 96 well plates and exposed to the test compound for 48 hours. Compounds are tested at a single concentration, which is 10^-5 M for most compounds. The reported endpoint is percent growth (GI% or GIPRCNT), where numbers from 0 - 100% represent growth inhibition, and numbers from -100% - 0 represent cell death. For example, a value of 40 represents 60% growth inhibition. A value of 0 means no net growth occurred over the course of the experiment. A value of -40 indicates 40% of cells at the beginning of the experiment died by the end of the experiment. A value of -100 means all cells are dead at the end of the experiment.
NCI-60 Human Tumor Cell Lines Screen was performed using the standard one-dose NCI protocol, which is described in more detail at https://dtp.cancer.gov/discovery_development/nci-60/default.htm.
Compounds with GIPRCNT values below 10 were considered active. Activity score was based on GIPRCNT using the following formula: […]
Score is 0 for GIPRCNT values of 100 or above, 50 for GIPRCNT values of 0, and 100 for GIPRCNT values of -100.
For `COC(=O)c1ccc(NC(=O)CSc2nc(-c3ccc(F)cc3)nc3ccccc23)cc1`, the growth was 81.7%. `Nc1c(C(=O)Nc2ccccc2)sc2nc3c(cc12)CN(C(=O)OCc1ccccc1)CC3` showed a growth of 62.6%. `C=C1C(=O)O[C@H]2[C@H]1CC/C(COC(=O)c1cccnc1N)=C\CC[C@@]1(C)O[C@@H]21` was tested, and the growth was 33.9%. `c1cc(CNC23CC4CC(CC(C4)C2)C3)cc(C[N+](Cc2cccc(CNC34CC5CC(CC(C5)C3)C4)c2)(Cc2cccc(CNC34CC5CC(CC(C5)C3)C4)c2)Cc2cccc(CNC34CC5CC(CC(C5)C3)C4)c2)c1` (stereo not given) was tested, and the growth was 42.1% [42 µM]. `CC(=O)[C@@H]1CC[C@]2(C(=O)O)CC[C@]3(C)[C@H](CC[C@@H]4[C@@]5(C)Cc6c([nH]c7ccccc67)C(C)(C)[C@@H]5CC[C@]43C)[C@@H]12` gave a growth of 54.4%. Work on `S=C(Nc1ccccc1)c1ccccn1` yielded a growth of 87.5%. `NS(=O)(=O)c1ccc(-n2ncc(NC(=O)Nc3ccc(S(=O)(=O)Nc4nccs4)cc3)c2-c2ccccc2)cc1` was tested, and the growth was 106%. For `COC(=O)CCc1cc(O)c2c(c1)[C@@H](C(=O)OC)[C@H](c1ccc(O)c(O)c1)O2`, the growth was 76.5%. In the case of `N#Cc1c(-c2ccc(F)cc2)c(C#N)c2c(C#N)c(N)nn2c1N`, the growth is reported as 96.9%. `O=C(O)c1cc(N=Nc2ccc(-c3ccc(N=Nc4c(S(=O)(=O)O)cc5ccc(Nc6ccccc6)cc5c4O)cc3)cc2)ccc1O` gave a growth of 92.6%. `Fc1ccc(N/N=C/c2ccc(-n3cccn3)cc2)cc1` gave a growth of 90.7%. In the case of `COc1ccc(C2N(c3cc(OC)c(OC)c(OC)c3)C(=O)C2(F)F)cc1F` (stereo not given), the growth is reported as 37.9%. Work on `CC(=O)Oc1ccc(O)cc1` yielded a growth of 95.2%. With `C/C(=N/Nc1nc2ccccc2n1C)c1ccccn1` the growth was 6.57% (active). Work on `O=C1[C@@H](OS(=O)(=O)CC(F)(F)F)[C@H](c2ccc(F)cn2)N1c1cc2c3ccccc3ccc2c2ccccc12` yielded a growth of 84.5%. Work on `COC1=CC2C=C(C3N(c4ccccc4)NC(=O)[C@@H]4CCCN34)C(=O)NC2C=C1` (stereo not given in full) yielded a growth of 89.7%. For `CC(C)CSc1nc(Nc2ccccc2)c(C#N)c(-c2ccc(F)cc2)n1`, the growth was 38.7%. With `CN1CC=C(c2cc(NC(=O)Nc3ccc(Oc4ccnc(NC(=O)C5CC5)c4)c(F)c3)cc(C(F)(F)F)c2)CC1` the growth was -14.8% (active). For `CC(=O)ON1CCCC(P(=O)(OCOC(=O)C(C)(C)C)OCOC(=O)C(C)(C)C)C1=O` (stereo not given), the growth was -16.6% (active). With `COC(=O)/C=C1\SC(=Nc2cccc(OC)c2)N(CCc2c[nH]c3ccccc23)C1=O` the growth was 67.9%. In the case of `O=C1NN(c2ccccc2)C(c2ccc3c(c2)OCO3)N2CCC[C@@H]12` (stereo not given in full), the growth is reported as 88.2%. Work on `Cn1c2ccccc2c2c(OC(=O)c3ccccc3)c3c(nc21)-c1ccccc1C3` yielded a growth of 86.1%. `COc1ccc2[nH]c(-c3ccccc3)c(C=C(C#N)C#N)c2c1` showed a growth of 23.4%. `CCc1n(Cc2ccc3ccccc3c2)c2ccccc2[n+]1Cc1ccc2ccccc2c1` showed a growth of 28.8%. Work on `CC(=O)Nc1nc2c(c(N)c1C#N)C(c1cccc(Cl)c1)C1=C(CCCC1=O)N2c1sc2c(c1C#N)CCCC2` (stereo not given) yielded a growth of 67%. `O=C(CN1N=C(c2ccc(F)cc2)CCC1=O)Nc1nc2ccccc2s1` was tested, and the growth was -26.2% (active). Work on `CCOC(=O)C1=C(C)n2nc(CC#N)c(C#N)c2NC1c1ccc(CC)cc1` (stereo not given) yielded a growth of 85.6%. For `CCN1CCN(c2ccc(NC(=O)Nc3nc4ccc(-c5ccccc5OC)cc4s3)cc2)CC1`, the growth was -16.8% (active). For `Cc1c(O)c(=O)ccn1-c1nc2ccccc2s1`, the growth was 102%. In the case of `C#Cc1ccccc1NC(=O)c1sc2nc3c(cc2c1N)CCCCCC3`, the growth is reported as 53.5%. Work on `Cc1cc(C)n(-c2nc(-c3cccs3)c(C#N)c(=O)[nH]2)n1` yielded a growth of 97.6%. In the case of `OCCNc1nc(NCCO)nc(Nc2ccc(C3=NN(c4cc(Cl)cc(Cl)c4)C(c4ccc(Cl)cc4)C3)cc2)n1` (stereo not given), the growth is reported as 29.1%. For `Cc1cc(O)cc(O)c1N=NC1=NCCS1`, the growth was 98%. `COc1ccc(-c2cc(C(=O)N3N=C(c4ccc(N)cc4)CC3c3ccc(OC)cc3)c3cc(OC)ccc3n2)cc1` (stereo not given) was tested, and the growth was 48.6%. For `O=CN1N=C(c2ccc(F)cc2)CC1c1cccc(Nc2ccnc3cc(C(F)(F)F)ccc23)c1` (stereo not given), the growth was 42.5%. `NC(=O)C(O)(c1ccccc1)c1ccccc1` showed a growth of 101%. In the case of `C[C@H]1[C@H](C)CC[C@]2(C(=O)OCCOCCOCC[P+](c3ccccc3)(c3ccccc3)c3ccccc3)CC[C@]3(C)C(=CC[C@@H]4[C@@]5(C)CC[C@H](OC(=O)C(Cl)Cl)C(C)(C)[C@@H]5CC[C@]43C)[C@H]12`, the growth is reported as 5.49% (active). With `C=C1C(=O)O[C@H]2[C@H]1CC/C(COC(=O)n1ccnc1)=C\CC[C@@]1(C)O[C@@H]21` the growth was 91.1%. In the case of `CN(C)[C@@H]1C(=O)C(C(N)=O)=C(O)[C@@]2(O)C(=O)C3=C(O)c4c(O)cc(CN5CCc6ccccc6C5)c(Cl)c4C[C@H]3C[C@@H]12`, the growth is reported as -73.8% (active). `O=c1c2ccccc2oc2ccc(OCCCCCN3CCCCCC3)cc12` gave a growth of 72%.
